Screening data from PubChem BioAssay.
This is a sample that favours compounds with a hit; in the whole collection about 7.9% have one here.
KB-3-1 tox = qHTS assay for MDR1-selective chemotherapeutics: Primary screen using the parental adenocarcinoma cell KB-3-1; hit rate 1.4% among 400,000; Potency, µM (titrated, usually from 46.1 µM), hits mostly cytotoxic; KB-3-1 viability, CellTiter-Glo ATP luminescence, 72 h; also: % is scaled to controls: 0 for no effect and ±100 for the full control effect; nearly all actives have a fitted effect of over 60% in size
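KB-3-1 parental drug-naive adenocarcinoma cells in DMEM/10% FBS, incubated 72 h at 37 C with pin-transferred compounds across a concentration series. Viability by CellTiter-Glo luminescence; concentration-response curves fitted after normalization.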
HT1080-NT tox = qHTS for induction of synthetic lethality in tumor cells producing 2HG: qHTS for the HT-1080-NT fibrosarcoma cell line; AID 686970, 2013; HT-1080-NT fibrosarcoma viability, CellTiter-Glo ATP luminescence, 48 h; hit rate 1.6% among 360,000; Potency, µM (top dose mostly 46.1 µM), for the others: top-dose activity, negative = less viability, hits mostly cytotoxic;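 also: NT is the 2HG producing partner of a matched IDH1 knockdown line; 0% = DMSO-treated cells and -100% = media-only wells without cells; nearly all actives have a fitted effect of over 55% in size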
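Compounds were tested in concentration-response format on HT-1080-NT cells for 48 hours at 37 degrees C. Cell viability came from CellTiter-Glo luminescence; curves were classified by r2, response magnitude and activity.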
SW480 rereplic = A quantitative high throughput screen for small molecules that induce DNA re-replication in SW480 colon adenocarcinoma cells | SW480 DNA re-replication, Hoechst DNA content imaging, 48 h | Potency, µM (top dose mostly 46.1 µM), for the others: at the top dose re-replication activation, usual class: activators | hit rate 1.8% among 340,000; also: % of control where 0% means no effect; nearly all actives have a fitted effect of over 55% in size
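Image-based DNA-content assay: after two days of treatment, nuclei were labelled with the DNA dye Hoechst and imaged, and hits were compounds raising the count of nuclei showing high fluorescence intensity.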
MCF10A rerep = A quantitative high throughput screen for small molecules that induce DNA re-replication in MCF 10a normal breast cells; MCF 10A DNA re-replication, Hoechst nuclear intensity, 48 h; Potency, µM (doses to about 46.1 µM), for inactives: at the top dose activity, positive = re-replication, actives largely listed as activators; hit rate 2.9% among 350,000; AID 624296, 2012; also: % of control where 0% means no effect; nearly all actives have a fitted effect of over 50% in size
KB-V1 MDR tox = qHTS assay for MDR1-selective chemotherapeutics: Primary screen using the drug-selected MDR subline cells KB-V1 | KB-V1 MDR cells viability, CellTiter-Glo, 72 h | Potency, µM (top dose mostly 46.1 µM), usual class: cytotoxic | hit rate 3.4% among 400,000; also: % is scaled to controls: 0 for no effect and ±100 for the full control effect; nearly all actives have a fitted effect of over 60% in size
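Readout: CellTiter-Glo luminescence, 10 min after addition. Cells: KB-V1 MDR subline, 72 h at 37 degrees C with compound. Analysis: corrected, normalized data fitted to concentration-effect curves.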
HT1080 IDH1KD tx = qHTS for induction of synthetic lethality in tumor cells producing 2HG: qHTS for the HT-1080-IDH1KD cell line | HT-1080 IDH1 knockdown viability, ATP luminescence, 48 h | Potency, µM (titrated, usually from 46.1 µM), inactives show at the highest dose activity, negative = toxicity, actives largely listed as cytotoxic | hit rate 2% among 360,000;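 also: 0% = DMSO wells and -100% = cell-free medium wells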
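Using the IDH1-knockdown HT-1080 line run in the same batch and compound series as the NT line, viability after 48 h at 37 °C was determined by CellTiter-Glo luminescence and expressed as % activity.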
* = called active by the depositor; i = inactive; ? = inconclusive; . = not tested or not shown; ! = not active in a repeat; [ ] = remark or other dose. Calls follow the shape of the dose curve; as a rule, active = well fitted curve in the direction sought with a large enough effect; inconclusive = small, poorly fitted or top-dose-only effect, or another doubt; inactive = no such curve, though single readings can be large; an effect the other way counts as inactive or inconclusive. Potency is read from the fitted curve at half-maximal effect.

SMILES	KB-3-1 tox	HT1080-NT tox	SW480 rereplic	MCF10A rerep	KB-V1 MDR tox	HT1080 IDH1KD tx
CN1CCC[C@@H]1c1cccnc1	.	.	-14%	-6%	.	.
Clc1ccccc1Cl	.	.	-8%	-1%	.	.
S=C(NCc1ccccc1)NCC1COc2ccccc2O1 (centres undefined)	?	?	1%	14%	i	?
CCN(CC)C(=O)c1ccc(NC(=O)Nc2ccccc2F)cc1	?	7.3µM*	-1%	-1%	?	5.2µM*
O=c1c2ccccc2nc(/C=C/c2cccc3ccccc23)n1-c1ccc(Cl)cc1	i	.	.	.	i	.
Cc1cc(Cl)ccc1OCCCC(=O)NCc1cccs1	i	-5%	?	?	26µM*	-11%
N#Cc1cc2c(nc1SCC(=O)Nc1cc(Cl)cc(Cl)c1)C1CCN2CC1	i	18%	24%	2.3µM*	4.6µM*	-1%
Fc1ccc([C@@H]2CCNC[C@H]2COc2ccc3c(c2)OCO3)cc1	?	16µM*	?	?	23µM*!	16µM*
C[C@H]1CN(C2CCC(C#N)(c3ccc(F)cc3)CC2)CC[C@@]1(C(=O)O)c1ccccc1 (some centres undefined)	.	.	-11%[20.6 µM]	-1%[20.6 µM]	.	.
COc1ccc(-n2c(/C=C\c3ccccc3F)nc3ccccc3c2=O)c(OC)c1	i	.	.	.	i	.
CCC(C)NC(=O)c1c(N)n(CCCOC)c2nc3ccccc3nc12 (centres undefined)	i	-4%	7.3µM*	4.1µM*	8.2µM*	-4%
N#Cc1cc2c(nc1SCC(=O)Nc1ccc(OC(F)(F)F)cc1)C1CCN2CC1	?	.	.	.	i	.
NCC(=O)c1ccc(Br)cc1	i	.	.	.	i	.
Cc1ccccc1-n1c(O)c(C=Nc2ccc(N(C)C)cc2)c(=O)[nH]c1=O	i	0%	?	15%	2.3µM*	-1%
CCC1(CC)C(=O)NC(=O)NC1=O	.	.	1%	-4%	.	.
N#C/C(=C(/O)c1ccc(S(=O)(=O)N(CCCl)CCCl)cc1)c1nc2ccccc2[nH]1	i	2%	?	10µM*	i	2%
[O]=[Sb]([OH])([OH])[c]1ccccc1	?	.	.	.	i	.
CCCCCCCCCC(CC)c1ccc(S(=O)(=O)O)cc1 (centres undefined)	.	.	?	1%	.	.
NC(Cc1ccc(Cl)cc1)c1csc(Nc2cnccn2)n1 (centres undefined)	i	?	.	.	i	?
CCn1c(O)c(/C=N/NC(=O)c2ccncc2)c(=O)[nH]c1=S	i	-6%	1%	24%	i	-7%
N=C(N)c1c(O)n(C2CCCCC2)c(=O)n(C2CCCCC2)c1=O	21µM*	16µM*	?	?	i	21µM*
O=C(COc1cccc(Cl)c1)N1CCN(CCc2ccncc2)CC1	i	.	.	.	i	.
